Results on 40 molecules are retold here after PubChem BioAssay (Tox21).

“And” between values parts separate entries of the source, which are not always exact repeats. Equal values may be shown once. Records with an inconclusive call do not appear. Where a call stands in place of a potency, no number is given. Some structures have more than one record in an assay (separate samples or runs), and their calls can disagree. The source made the active and inactive calls. Calls come from the whole dose curve.
Potency is the fitted concentration of half-maximal effect.

The assay is described as follows: qHTS assay for small molecule agonists of the p53 signaling pathway - cell viability (AID 651633). Note: nearly all actives have a fitted effect of over 30% in size. Particulars: p53RE-bla HCT-116 viability, ATP luminescence, 16 h; series mostly up to 83.3 µM. From the text: National Center for Advancing Translational Sciences [NCATS]
NIH Chemical Genomics Center [NCGC]
U.S. Environmental Protection Agency [EPA]
National Institutes of Environmental Health Sciences [NIEHS]
National Toxicology Program [NTP]
U.S. Food and Drug Administration [FDA]
p53, a tumor suppressor protein, is activated following cellular insult, including DNA damage and other cellular stresses. The activation of p53 regulates cell fate by inducing DNA repair, cell cycle arrest, apoptosis, or cellular senescence. The activation of p53, therefore, is a good indicator of DNA damage and other cellular stresses. […] The activation of the reporter gene under culture conditions can be detected by fluorescence intensity. This cell line was used to screen the Tox21 compound library in a 1536-well plate format and to identify agonists that activate the p53 signaling pathway.
Tox21 Assay Protocol Summary:
The p53RE-bla cells were dispensed at 4,000 cells/5 ul/well in 1536-well black wall/clear bottom plates using a Multidrop dispenser. After the assay plates were incubated at a 37 C/5% CO2 incubator for 5 hours, 23 nL of compounds dissolved in DMSO, positive controls or DMSO only was transferred to the assay plate by a pin tool. The plates were incubated at 37 C for 16 hours. After 1 uL of LiveBLAzerTM B/G FRET substrate was added using a Flying Reagent Dispenser, the plates were incubated at room temperature for 2 hours, and fluorescence intensity was measured by an Envision plate reader.
For cell viability readout that measures cytotoxicity, 4 ul/well of CellTiter-Glo reagent was added into the assay plates using a Flying Reagent Dispenser. After 30 min incubation at room temperature, the luminescence intensity in the plates was measured using a ViewLux plate reader.
For `C=Cc1cccc(CCl)c1`, the Potency result is “inactive”.

With `CC(C)N(C(=O)CCl)c1ccccc1`, the Potency entry is “inactive and 30.6 µM (active)”.

On to `O=C1C2(Cl)C3(Cl)C4(Cl)C(Cl)(Cl)C5(Cl)C3(Cl)C1(Cl)C5(Cl)C24Cl` (stereo not given), for which the Potency was 37900 nM (active).

In the case of `CCC[CH2][Sn]([CH2]CCC)([CH2]CCC)[O][Sn]([CH2]CCC)([CH2]CCC)[CH2]CCC`, the Potency is 533 nM (active).

Consider `Nc1nc(N)nc(Cl)n1`, for which the Potency result is “inactive”.

Consider `CCOC(=O)Cc1ccccc1`, for which the Potency result is “inactive”.

For `O=C(O)CCCCCCNC1c2ccccc2CCc2ccccc21`, the Potency result is “inactive”.

For the molecule `Oc1cc(Cl)cc(Cl)c1`, the Potency result was “inactive”.

Regarding `CCO/N=C(\CC)C1=C(O)CC(c2c(C)cc(C)cc2C)CC1=O` (stereo not given), the Potency entry was “inactive”.

Consider `CCCCC(CC)COC(=O)OOC(C)(C)C` (stereo not given), for which the Potency result is “inactive”.

Regarding `CC(C)C(Nc1ccc(C(F)(F)F)cc1Cl)C(=O)OC(C#N)c1cccc(Oc2ccccc2)c1` (stereo not given), the Potency entry was “inactive”.

As to `ClC1(Cl)C2(Cl)C3(Cl)C4(Cl)C(Cl)(Cl)C5(Cl)C3(Cl)C1(Cl)C5(Cl)C24Cl` (stereo not given), the Potency result was “inactive”.

For `CC(O)C(=O)[O][Hg][c]1ccccc1` (stereo not given), the Potency is 217 nM (active).

Consider `c1ccc2nc(N3CCNCC3)ccc2c1`, for which the Potency entry is “inactive”.

Consider `O=NN(CCO)CCO`, for which the Potency result is “inactive”.

Consider `Cc1cnc2c(C(=O)O)c(Cl)ccc2c1`, for which the Potency result is “inactive”.

As for `C=C(C)C(=O)[O][Sn]([CH2]CCC)([CH2]CCC)[CH2]CCC`, the Potency is 611 nM (active).

With `CNC(=O)Oc1cc(C)cc(C(C)C)c1`, the Potency entry is “inactive”.

`O=S(=O)(O)F`: the Potency entry was “inactive”.

For `Cc1ccc(C)c2ccccc12`, the Potency result is “inactive”.

As to `CC(C)NCC(O)c1ccccc1Cl` (stereo not given), the Potency entry was “inactive”.

In the case of `C[N+]1(C)[C@@H]2CC[C@H]1CC(OC(=O)C(CO)c1ccccc1)C2` (stereo not given in full), the Potency entry is “inactive”.

`ClCBr`: the Potency result is “inactive”.

With `Nc1ccccc1-c1ccccc1`, the Potency result is “inactive”.

Turning to `CNC(=O)CSP(=O)(OC)OC`, the Potency result was “inactive”.

For `COc1ccc2c3c1O[C@H]1[C@H](O)CC[C@H]4[C@@H](C2)N(C)CC[C@@]341`, the Potency entry is “inactive”.

`Cc1cccc(Cc2cnc[nH]2)c1C`: the Potency result is “inactive”.

`FC(F)C(F)(F)OCC(Cn1cncn1)c1ccc(Cl)cc1Cl` (stereo not given): the Potency entry is “inactive”.

`C#CC1(O)CCCCC1`: the Potency entry is “inactive”.

Consider `O=Cc1ccccc1`, for which the Potency entry was “inactive”.

Regarding `CC(C)N(C(=O)SC/C(Cl)=C/Cl)C(C)C`, the Potency is 21800 nM (active).

`C=CCBr`: the Potency entry is “inactive”.

`CC(=O)C(Cl)C(=O)N(C)C` (stereo not given): the Potency result was “inactive”.

For `COC(=O)c1ccccc1S(=O)(=O)NC(=O)Nc1nc(C)nc(OC)n1`, the Potency result was “inactive”.

On to `CCCC[N+]1(C)CCCC1` (tested in a mixture with another compound), for which the Potency entry was “inactive”.

For the molecule `Clc1cc(Cl)c(-c2cc(Cl)c(Cl)cc2Cl)cc1Cl`, the Potency entry is “inactive”.

On to `Brc1ccc(Oc2ccc(Br)cc2Br)c(Br)c1`, for which the Potency result is “inactive”.

On to `CC1CN1` (stereo not given), for which the Potency entry is “inactive”.

In the case of `CCN(CC)Cc1nccn1-c1ccc([N+](=O)[O-])cc1C(=O)c1ccccc1Cl`, the Potency entry was “inactive”.

Regarding `NC1CCC(CC2CCC(N)CC2)CC1` (stereo not given), the Potency result is “inactive”.
